The source of these data is PubChem BioAssay (Tox21).

Assay [1] can be described thus: qHTS assay to identify small molecule agonists of the peroxisome proliferator-activated receptor delta (PPARd) signaling pathway - cell viability counter screen (AID 743211). Also: nearly all actives have a fitted effect of over 55% in size. Also: potency is read from the fitted curve at half-maximal effect. In a few lines:
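Tox21 library compounds, delivered in DMSO, were incubated 17 h with PPARd-bla HEK293H cells; cytotoxicity was taken from CellTiter-Glo luminescence read 30 min after reagent addition.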
A general note: Quantitative high-throughput screening tests each substance at several concentrations.

The nature of assay [2]: qHTS assay to identify small molecule antagonists of the peroxisome proliferator-activated receptor delta (PPARd) signaling pathway - cell viability counter screen (AID 743213). Also: nearly all actives have a fitted effect of over 50% in size. Also: potency is read from the fitted curve at half-maximal effect. In a few lines:
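HEK293H cells with the PPARd UAS-bla reporter, co-treated 17 h at 37 C with compounds and L165041 (300 nM final), were lysed with CellTiter-Glo. Luminescence indicated viable cell content.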

In assay [3] the target is Peroxisome proliferator-activated receptor delta (Homo sapiens) (UniProt Q03181). Nature of the assay: qHTS assay to identify small molecule antagonists of the peroxisome proliferator-activated receptor delta (PPARd) signaling pathway (AID 743215; active = well fitted inhibition curve with a large enough effect in the signal ratio in the repeat runs, not every such curve was filed as active; the % refers to the signal ratio;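 also: cells stimulated with agonist L165041 at 300 nM final during compound exposure; series mostly up to about 62 µM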). In a few lines: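 Here, a reporter line (HEK293H, beta-lactamase under a UAS) measures PPARd signaling. Compounds are tested against agonist L165041 at 300 nM final concentration over 17 h at 37 C, with fluorescence read after substrate.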
Chain of Peroxisome proliferator-activated receptor delta (Homo sapiens) (Q03181 whole entry, looked up): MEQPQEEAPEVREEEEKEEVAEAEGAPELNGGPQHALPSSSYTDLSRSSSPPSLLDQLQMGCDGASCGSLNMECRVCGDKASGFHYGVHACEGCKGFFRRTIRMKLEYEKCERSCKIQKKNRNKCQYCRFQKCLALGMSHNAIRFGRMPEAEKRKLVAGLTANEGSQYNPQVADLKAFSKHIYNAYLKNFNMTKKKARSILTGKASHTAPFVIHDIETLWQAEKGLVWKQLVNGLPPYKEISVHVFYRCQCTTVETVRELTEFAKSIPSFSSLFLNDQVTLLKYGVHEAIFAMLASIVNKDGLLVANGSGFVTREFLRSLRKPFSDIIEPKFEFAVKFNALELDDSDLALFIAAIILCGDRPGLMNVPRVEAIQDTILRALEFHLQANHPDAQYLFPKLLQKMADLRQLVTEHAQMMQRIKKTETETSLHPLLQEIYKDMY

Assay [4] is described as follows: qHTS assay to identify small molecule antagonists of the farnesoid-X-receptor (FXR) signaling pathway - cell viability counter screen (AID 743221; active = well fitted cell-killing curve with a large enough effect in the repeat runs, not every such curve was filed as active; also: nearly all actives have a fitted effect of over 50% in size; also: potency is read from the fitted curve at half-maximal effect). In a few lines: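 Cytotoxicity is taken from ATP luminescence (CellTiter-Glo, 30 min, room temperature) in FXR-bla HEK 293T cells previously incubated 16 h at 37 C with compound and chenodeoxycholic acid at 50 uM final.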

Assay [5] deals with Vitamin D3 receptor (Homo sapiens) (UniProt P11473). The experiment in a line: qHTS assay to identify small molecule agonists of the vitamin D receptor (VDR) signaling pathway (AID 743222; calls by dose curve). In a few lines: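 Tox21 cell reporter format: VDR-bla line, 16 h compound exposure in 5% CO2 at 37C, then fluorescence intensity after 2 h with LiveBLAzer B/G FRET substrate.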
Chain of Vitamin D3 receptor (Homo sapiens) (P11473 whole entry, looked up): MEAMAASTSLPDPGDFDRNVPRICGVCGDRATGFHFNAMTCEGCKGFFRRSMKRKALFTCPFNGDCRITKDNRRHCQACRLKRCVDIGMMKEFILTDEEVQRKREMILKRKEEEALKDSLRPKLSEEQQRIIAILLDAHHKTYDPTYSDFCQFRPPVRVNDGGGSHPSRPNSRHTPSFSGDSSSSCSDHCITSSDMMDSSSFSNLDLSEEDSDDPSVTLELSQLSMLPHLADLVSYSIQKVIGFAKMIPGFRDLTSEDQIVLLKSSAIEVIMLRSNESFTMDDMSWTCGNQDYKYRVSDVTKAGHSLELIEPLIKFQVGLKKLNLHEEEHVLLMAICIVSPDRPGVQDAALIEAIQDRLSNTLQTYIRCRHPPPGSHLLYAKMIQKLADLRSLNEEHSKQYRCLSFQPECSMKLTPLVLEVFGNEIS
For assay [6] the target is unchanged. Nature of the assay: qHTS assay to identify small molecule antagonists of the vitamin D receptor (VDR) signaling pathway (AID 743223; active = well fitted inhibition curve with a large enough effect in the signal ratio in the repeat runs, not every such curve was filed as active; the % refers to the signal ratio). In a few lines:
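Quantitative HTS in VDR-bla reporter cells stimulated with 1alpha,25-dihydroxyvitamin D3, 3 nM final. Compound exposure 16 h, 37C, 5% CO2. Read-out: beta-lactamase FRET substrate fluorescence, 2 h RT.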

Assay [7] in a line: qHTS assay to identify small molecule agonists of the farnesoid-X-receptor (FXR) signaling pathway - cell viability counter screen (AID 743218). Also: nearly all actives have a fitted effect of over 45% in size. Also: potency is read from the fitted curve at half-maximal effect. In a few lines: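 Quantitative HTS counter screen measuring ATP-based viability via CellTiter-Glo luminescence in HEK 293T cells carrying a UAS-driven beta-lactamase reporter, after 16 h compound exposure at 37 C.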
The target in assay [8] is Bile acid receptor (Homo sapiens) (UniProt Q96RI1). Nature of the assay: qHTS assay to identify small molecule antagonists of the farnesoid-X-receptor (FXR) signaling pathway (AID 743217; active = well fitted inhibition curve with a large enough effect in the signal ratio in the repeat runs, not every such curve was filed as active; the % refers to the signal ratio; also: potency is read from the fitted curve at half-maximal effect). In a few lines: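 Test compounds are pin-transferred onto FXR-bla HEK 293T cells, then chenodeoxycholic acid is added at 50 uM final. After 16 h at 37 °C, LiveBLAzer B/G substrate is applied for 2 h at room temperature and fluorescence read.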
Chain of Bile acid receptor (Homo sapiens) (Q96RI1 whole entry, looked up): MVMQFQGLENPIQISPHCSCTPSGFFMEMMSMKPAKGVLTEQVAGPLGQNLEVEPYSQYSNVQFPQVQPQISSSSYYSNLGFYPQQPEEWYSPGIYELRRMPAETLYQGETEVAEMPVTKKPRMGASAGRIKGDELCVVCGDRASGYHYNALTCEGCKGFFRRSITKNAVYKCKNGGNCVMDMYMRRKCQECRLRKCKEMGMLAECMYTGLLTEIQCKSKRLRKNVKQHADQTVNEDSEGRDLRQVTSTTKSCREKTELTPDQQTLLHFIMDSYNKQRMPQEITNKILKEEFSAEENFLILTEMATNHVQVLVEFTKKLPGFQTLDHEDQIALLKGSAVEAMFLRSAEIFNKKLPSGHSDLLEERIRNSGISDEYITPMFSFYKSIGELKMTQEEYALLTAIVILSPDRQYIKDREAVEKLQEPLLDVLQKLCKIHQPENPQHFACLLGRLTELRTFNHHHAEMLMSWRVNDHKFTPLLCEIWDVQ

For assay [9] the target is unchanged. The experiment in a line: qHTS assay to identify small molecule agonists of the farnesoid-X-receptor (FXR) signaling pathway (AID 743220; active = well fitted activation curve with a large enough effect in the signal ratio in the repeat runs, not every such curve was filed as active; the % refers to the signal ratio). In a few lines:
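FXR-UAS-bla HEK 293T cells carrying a UAS-driven beta-lactamase reporter were plated for 5 h at 37C/5% CO2, then exposed to DMSO-dissolved Tox21 10K compounds for 16 h at 37C. A LiveBLAzer B/G FRET substrate was loaded for 2 h at room temperature before fluorescence reading.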

Assay [10] addresses Peroxisome proliferator-activated receptor delta (Homo sapiens) (UniProt Q03181). Nature of the assay: qHTS assay to identify small molecule agonists of the peroxisome proliferator-activated receptor delta (PPARd) signaling pathway (AID 743212; calls by dose curve). In a few lines:
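Read-out: beta-lactamase FRET fluorescence after 2 h room-temperature incubation with LiveBLAzer B/G substrate. Cells were HEK293H carrying a UAS-bla reporter for PPARd, treated at 37 C with DMSO-dissolved compounds.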

Each structure is given as a SMILES string. Where “and” joins values, the source holds several entries; their conditions need not be identical. Identical values can stand only once. Records with an inconclusive call do not appear. Calls of active or inactive are those of the source. Unless noted, calls follow the shape of the dose curve; as a rule, active = well fitted curve in the direction sought with a large enough effect in the repeat runs; inconclusive = weak or mixed curves; inactive = no such curve, though single readings can be large; an effect the other way counts as inactive or inconclusive.

On to `Nc1ccccc1C(=O)OCC(O)CO` (stereo not drawn), for which the Potency entry in [1], in assay [2], in assay [3], in [4] and in [6] was “inactive” in each case. Also, the outcome in assay [5] was inactive.
As to `CN1CC[C@]23c4c5ccc(O)c4O[C@H]2[C@@H](O)C=C[C@H]3[C@H]1C5`, the Potency result in assay [1], in assay [2], in assay [7], in [4] and in assay [6] was “inactive” each time. In addition, the compound was called inactive in [5].
Consider `CC(C)(C)OOC(C)(C)CCC(C)(C)OOC(C)(C)C`, for which the Potency result in assay [1], in assay [2], in assay [7] and in assay [4] was “inactive” in each case. For the same compound, the call in assay [5] was inactive.
As to `FC(Cl)(Cl)C(F)(Cl)Cl`, the Potency result in assay [1], in assay [2], in [7], in assay [4] and in assay [6] was “inactive” each time. The compound was classed as inactive in assay [5].
`[Cl-].[Cl-].[Hg+2]`: the Potency in [1] is 1.73 µM (active) and 2.19 µM (active); in assay [2] it was 2.44 µM (active) and 1.74 µM (active); in [4], 2.18 µM (active) and 3.47 µM (active).
Take `O=C1CC[C@@]2(O)[C@H]3Cc4ccc(O)c5c4[C@@]2(CCN3CC2CC2)[C@H]1O5`: the Potency entry in assay [1], in assay [8], in [7] and in [4] was “inactive” throughout. Further, the compound was called inactive in assay [9].
As for `CC(Cc1ccccc1)NCc1ccccc1Cl` (stereo not drawn), the compound was classed as inactive in assay [10] and in assay [5]. Besides, the Potency entry in assay [3], in assay [4] and in assay [6] was “inactive” each time.
On to `O=C(O)c1ccc(=O)[nH]c1`, for which the Potency entry in assay [1], in assay [2], in assay [4] and in assay [6] was “inactive” in each case.
With `CC(C)(C)NCC(O)c1ccccc1Cl` (stereo not drawn), the Potency result in assay [2] and in assay [4] was “inactive” each time. Further, in assay [9], the compound was called inactive.
Take `Nc1ccc2c(c1)Cc1ccccc1-2`: the outcome in [10] was inactive. Further, the Potency entry in [3], in [4] and in [6] was “inactive” in each case.
In the case of `O=C([O-])c1ccccn1.O=C([O-])c1ccccn1.O=C([O-])c1ccccn1.[Cr+3]`, the Potency result in [1], in assay [7] and in [4] was “inactive” each time.
As for `C[C@]12C=CC3=C4CCC(=O)C=C4CC[C@H]3[C@@H]1CC[C@@H]2O`, the Potency entry in assay [1], in assay [7] and in assay [4] was “inactive” in each case.
For the compound `CC(=O)NNc1ccccc1`, the Potency entry in [8] and in assay [6] was “inactive” each time. Besides, the result in assay [9] and in assay [5] was inactive.
With `O=P(OCC(Br)CBr)(OCC(Br)CBr)OCC(Br)CBr` (stereo not drawn), the call in assay [10] and in assay [9] was inactive. Further, the Potency in assay [8] is 46.5 µM (active). Moreover, the Potency entry in assay [4] is “inactive”.
In the case of `O=[N+]([O-])/C=C/c1ccccc1`, the Potency in [1] is 14 µM (active) and 17.4 µM (active); in [7], 19.8 µM (active) and 15.5 µM (active); in assay [4], 19.8 µM (active) and 38.9 µM (active). For the same compound, the compound was classed as inactive in assay [9] and in [5]. The Potency entry in assay [6] was “inactive”.
As for `Cc1ncc(C[n+]2csc(CCO)c2C)c(N)n1`, the Potency result in [1], in assay [2], in assay [4] and in [6] was “inactive” throughout.
Regarding `N#CC1(N=NC2(C#N)CCCCC2)CCCCC1`, the Potency entry in assay [1], in [7], in assay [4] and in assay [6] was “inactive” in each case.
Regarding `C=CCOCC1CO1` (stereo not drawn), the Potency result in [1], in [7], in assay [4] and in assay [6] was “inactive” throughout. Besides, in assay [9], the compound was classed as inactive.
With `Oc1cccc(Cl)c1`, the Potency entry in assay [1], in assay [8], in [4] and in assay [6] was “inactive” throughout. Also, the compound was classed as inactive in assay [9] and in assay [5].
For the compound `COc1cc(CC#N)cc(OC)c1OC`, the Potency entry in [1], in assay [2], in assay [4] and in assay [6] was “inactive” throughout. Besides, the compound was classed as inactive in assay [5].
On to `Cc1cnc(C2=NC(C)(C(C)C)C(=O)N2)c(C(=O)O)c1` (stereo not drawn), for which the outcome in [10] and in assay [5] was inactive. For the same compound, the Potency result in assay [2], in assay [3], in assay [7], in [4] and in [6] was “inactive” in each case.
